Screening data deposited in PubChem by Broad Institute.
Most compounds without a hit are left out; they make up all but 6.7% or so of the library.
C diff HTS = inhibitors of Clostridium difficile growth; Clostridium difficile clinical isolate growth, OD600, 24 h; active compounds read low; growth activity, negative = inhibition, % at 16 µg/mL (by protocol); 86,000 compounds, 0.25% hits;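 active means mean growth activity at or below -80% and every replicate also at or below -80%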
T cruzi growth-1 = T. cruzi proliferation inhibition; 77,000 compounds, 5.9% hits; inhibition, % at 8.34 µM; AID 624255; T. cruzi beta-gal in NIH3T3, GalScreen luminescence, 90 h;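 active means mean inhibition above about 93%, with at least 55% of replicates each passing it, limit read from the data, passing the limit was not always enough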
Pf Dd2 inh = inhibitors of Plasmodium falciparum Dd2 growth. 94,000 compounds, 2.3% hits. P. falciparum Dd2 growth, SYBR Green, 72 h; active compounds read low. activity change, % at 10 µM; in the data active means activity change below about -80%
T cruzi growth-2 = blocks T. cruzi growth in NIH3T3 host cells; T. cruzi beta-gal in NIH3T3, GalScreen luminescence, 90 h; inhibition, % at 8.35 µM; AID 651739; 5,600 compounds, 72% hits; shares compounds with T cruzi growth-1;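 active means mean replicate inhibition above about 95% and at least 55% of replicates individually reaching it, limit read from the data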
T cruzi growth-3 = inhibitors of T. cruzi proliferation; shares compounds with T cruzi growth-1; inhibition, % at 2.09 µM; 5,600 compounds, 21% hits; AID 651740; T. cruzi beta-gal in NIH3T3, GalScreen luminescence, 90 h;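 active means mean inhibition above about 95%, with at least 55% of replicates also reaching it, limit read from the data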
3T3 cytotox = NIH/3T3 (mouse) viability loss. shares compounds with T cruzi growth-1. cytotoxicity (signal decrease), % at 8.35 µM. 5,600 compounds, 14% hits. AID 651742. NIH/3T3 viability, CellTiter-Glo ATP luminescence, 90 h;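 active means mean signal decrease across replicates above about 35% based on untreated-well scatter, with enough replicates individually passing, limit read from the data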
NIH3T3 tox 2 = cytotoxicity in mouse NIH/3T3 fibroblasts; shares compounds with T cruzi growth-1; NIH/3T3 viability, CellTiter-Glo ATP luminescence, 90 h; inhibition, % at 24.9 µM; 5,600 compounds, 56% hits;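 active means mean loss of cell viability signal at or above a set limit, and enough replicates individually reaching it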
Hits are given with their value.

Results for COCC(=O)N[C@@H]1C=C[C@H](CC(=O)NCc2ccc(Cl)cc2)O[C@H]1CO ?
T cruzi growth-1: inactive; Pf Dd2 inh: inactive

How did C[C@H](CO)N1C[C@H](C)[C@@H](CN(C)Cc2ccc(Oc3ccccc3)cc2)Oc2c(NS(=O)(=O)c3ccccc3)cccc2C1=O do in these assays?
C diff HTS: inactive; Pf Dd2 inh: inactive

What do the screens show for `COc1ccccc1CNC(=O)C[C@@H]1CC[C@H]2[C@@H](COC[C@@H](O)CN2C(=O)Nc2ccccc2)O1`?
T cruzi growth-1: inactive; Pf Dd2 inh: inactive

How did C[C@H](CO)N1C[C@H](C)[C@H](CN(C)Cc2ccc(Cl)c(Cl)c2)OCCCC[C@H](C)Oc2ccc(NC(=O)c3ccccc3)cc2C1=O do in these assays?
C diff HTS: inactive; Pf Dd2 inh: inactive

How did COCC#Cc1ccc(CC[C@H]2O[C@H]3CC[C@@H](CO)O[C@H]3C[C@@H]2n2cc(C(C)(C)O)nn2)cc1 do in these assays?
C diff HTS: inactive; Pf Dd2 inh: inactive

How did CCc1csc(N2[C@H](C#N)[C@H](c3ccc(C4=CCCC4)cc3)[C@@H]2CO)n1 do in these assays?
C diff HTS: inactive; T cruzi growth-1: 101.6; Pf Dd2 inh: inactive; T cruzi growth-2: 106.9; T cruzi growth-3: 112.5; 3T3 cytotox: inactive; NIH3T3 tox 2: 36.2

Results for C[C@@H]1CN([C@@H](C)CO)C(=O)c2cc(NC(=O)Nc3ccc(F)cc3)ccc2O[C@@H](C)CCCCO[C@H]1CN(C)Cc1ccc(Cl)c(Cl)c1 ?
T cruzi growth-1: 103.2; Pf Dd2 inh: inactive; T cruzi growth-2: inactive; T cruzi growth-3: 110.2; 3T3 cytotox: 44.1; NIH3T3 tox 2: inactive

What do the screens show for `C[C@@H]1CCCCO[C@H](CN(C)C(=O)NC2CCCCC2)[C@H](C)CN([C@@H](C)CO)C(=O)c2cc(NS(=O)(=O)c3ccccc3)ccc2O1`?
C diff HTS: inactive; T cruzi growth-1: 102.1; Pf Dd2 inh: inactive; T cruzi growth-2: 104.2; T cruzi growth-3: inactive; 3T3 cytotox: inactive; NIH3T3 tox 2: inactive

Results for COc1ccccc1CNC(=O)C[C@H]1C[C@@H]2c3cc(NC(=O)CC4CC4)ccc3O[C@@H]2[C@H](CO)O1 ?
C diff HTS: inactive; T cruzi growth-1: inactive; Pf Dd2 inh: inactive

Results for Cc1ccc(S(=O)(=O)Nc2ccc3c(c2)C(=O)N([C@@H](C)CO)C[C@H](C)[C@H](CN(C)Cc2ccc(C(=O)O)cc2)OCCCC[C@H](C)O3)cc1 ?
Pf Dd2 inh: inactive

How did O=C(CCN1CCCCC1)NCC[C@H]1CC[C@H](NC(=O)Nc2ccc(F)cc2)[C@@H](CO)O1 do in these assays?
C diff HTS: inactive; T cruzi growth-1: inactive; Pf Dd2 inh: inactive

What do the screens show for `C[C@@H]1CN([C@H](C)CO)S(=O)(=O)c2ccc(C#Cc3cccnc3)cc2O[C@H]1CN(C)C(=O)CN(C)C`?
C diff HTS: inactive; T cruzi growth-1: inactive; Pf Dd2 inh: inactive

Results for C[C@H]1CCCCO[C@H](CN(C)C)[C@@H](C)CN([C@@H](C)CO)C(=O)c2cc(NC(=O)Nc3ccc(C(F)(F)F)cc3)ccc2O1 ?
C diff HTS: inactive; T cruzi growth-1: inactive
